# Screens deposited in PubChem BioAssay by The Scripps Research Institute Molecular Screening Center.
# hgDAF-12 ag: H. glycines DAF-12 receptor agonists, primary screen, cell-based, luminescence, HEK293, GAL4 fusion, UAS-luciferase | 370,000 tested, 1.8% active | Nuclear hormone receptor DAF-12 (Heterodera glycines), GAL4 fusion | activation, % at 6.8 µM | HEK293 GAL4-hgDAF12 UAS-luciferase reporter, agonist luminescence; normalized to butyrate control;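 active = activation above a cutoff set at the mean of all screened compounds plus 3 SD, cut at about 10% in these data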
# hcDAF12 agonist: H. contortus DAF-12 nuclear receptor activators, primary screen, cell-based, luminescence, HEK293, lit1-tk-luc reporter; HEK293 hcDAF-12 lit1-tk-luc reporter; 0% DMSO, 100% Δ7-dafachronic acid; activation, % at 6.8 µM; AID 652067, 2013; 370,000 tested, 1.4% active;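 active = activation above the mean of all tested compounds plus 3 SD, cut at about 5.5% in these data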
# DAX1 inh-1: DAX1 (NR0B1) inhibitors, primary screen, cell-based, HEK293, Gal4-DAX1, luciferase luminescence. 340,000 tested, 0.99% active. inhibition, % at 6.75 µM. HEK293 Gal4-DAX1 luciferase reporter. Nuclear receptor subfamily 0 group B member 1 (Homo sapiens), P51843;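 active = inhibition above the mean over all tested compounds plus 3 SD, cut at about 4.2% in these data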;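 also: inhibition shows as a rise in luminescence from relieved DAX1 repression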
# Target sequence (P51843 207-470 limits assumed): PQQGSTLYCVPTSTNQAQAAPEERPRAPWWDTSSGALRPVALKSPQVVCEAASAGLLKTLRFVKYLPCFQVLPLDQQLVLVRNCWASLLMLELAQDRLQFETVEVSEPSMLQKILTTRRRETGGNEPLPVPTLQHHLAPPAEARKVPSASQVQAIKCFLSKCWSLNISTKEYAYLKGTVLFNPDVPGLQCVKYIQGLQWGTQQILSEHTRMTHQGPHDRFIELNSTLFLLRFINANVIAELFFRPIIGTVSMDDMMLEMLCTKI
# DAX1 inh-2: DAX1 (NR0B1) inhibitors on StAR promoter, primary screen, cell-based, luminescence, SF-1 (NR5A1), full-length DAX-1. HEK293T StAR-luciferase reporter, SF-1/DAX-1 repression relief. inhibition, % at 6.8 µM. 370,000 tested, 1.1% active. AID 652010, 2013;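 active = inhibition above the mean over all tested compounds plus 3 SD, cut at about 3.6% in these data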;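 also: higher inhibition means more luminescence from relief of DAX-1 repression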
# ssDAF-12 act: S. stercoralis DAF-12 nuclear receptor activators, primary screen, cell-based, luminescence, HEK293, GRIP1 co-expression, lit1-tk-luc | HEK293 ssDAF-12/GRIP1 lit1-tk-luc reporter; % of 3 µM dafachronic acid response | activation, % at 6.8 µM | 370,000 tested, 1% active | AID 652126, 2013;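 active = activation above the mean over all tested compounds plus 3 SD, cut at about 0.9% in these data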
# LXRb hcDAF ctr: LXR agonists, Gal4 luciferase reporter, confirmation, counter-screen for hcDAF-12 agonist project, cell-based, luminescence, HEK293, H. contortus campaign | shares compounds with hcDAF12 agonist | HEK293 Gal4-LXR tk-luc reporter, 24 h; normalized: DMSO 0%, positive control 100% | activation, % at 6.8 µM | 3,400 tested, under 10 active | AID 743027, 2013;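 active = mean percent activation of the reporter above a cutoff set as the average over tested compounds plus their standard deviation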
# hcDAF12 conf: H. contortus DAF-12 receptor agonists, confirmation, cell-based, luminescence, HEK293, lit1-tk-luc, triplicate; HEK293 hcDAF-12 lit1-tk-luc reporter; % of Δ7-dafachronic acid response; activation, % at 6.8 µM; shares compounds with hcDAF12 agonist; AID 743032, 2013; 3,400 tested, 61% active;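 active = mean activation across triplicate tests above the threshold derived from the earlier primary screen, cut at about 5.5% in these data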
# Numbers stand for hits; 0 = inactive; - = no result shown. Shown are actives, neighbours in structure and some others; about 4.1% of the full set was active somewhere.
SMILES,hgDAF-12 ag,hcDAF12 agonist,DAX1 inh-1,DAX1 inh-2,ssDAF-12 act,LXRb hcDAF ctr,hcDAF12 conf
Clc1cccc(-c2nc(-c3ccccn3)no2)c1,0,9.7,0,0,0,0,12
O=C(NCc1ccccc1)c1cc(C2COCCN2C(=O)c2ccc(Cl)cc2)on1 (stereo not drawn),0,0,-,0,0,-,-
C=CCOc1c(CNc2cccc(C(=O)O)c2)cccc1OC,0,7.3,0,0,0,0,0
COc1ccc(-n2nnnc2SCc2nc3ccccc3s2)cc1,0,8.1,0,0,1.1,0,11
Cc1cscc1NC(=O)/C=C/C(=O)O,0,6.8,-,0,0,0,0
CN1CCN(C(=O)CNC(=O)c2cccs2)CC1,0,7.8,0,0,0,0,0
Cc1ccc(-c2nnn3c2nc(NC(C)C)c2ccccc23)cc1,0,6.8,0,0,0,0,0
O=C(COC(=O)c1cccc(Cl)c1Cl)NCCN1C(=O)CSC1=O,0,9.0,0,0,0,0,0
COc1ccc2nc(NC(=O)CN3CCN(C)CC3)sc2c1,0,0,0,0,0,-,-
CNC(=O)CSc1ncnc2c1cnn2-c1ccccc1,0,7.4,0,0,0,0,0
COc1ccccc1CNC(=O)c1ccc(Cl)c(NC2=NC3CS(=O)(=O)CC3S2)c1 (stereo not drawn),0,0,0,0,0,-,-
CCC[C@H]1[C@@H](O)CC[C@@]23CCCN2C(=O)CCC[C@@H]13,0,0,-,-,0,-,-
COc1cccc(NC(=O)c2cc3ccccc3o/c2=N\O)c1,12,7.5,0,0,1.1,0,11
COC(=O)[C@]12C[C@H](CC(=O)N3CCN(C(=O)c4ccco4)CC3)C(=O)N(CCc3ccc(OC)c(OC)c3)C1=C[C@H](C(C)C)O[C@@H]2C1CC1,0,0,-,0,0,-,-
CCn1cnc2cc(NCc3cccs3)ccc21,0,0,0,0,0,-,-
NNc1nc(-c2ccccc2)nc2sc3c(c12)CCCC3,0,7.8,0,0,0,0,19
COC(=O)C1CN(Cc2cn(CCOC(C)=O)nn2)CCS(=O)(=O)N1Cc1ccc(OC)cc1 (stereo not drawn),0,0,-,0,0,-,-
CC(C)c1ccc(/C=N/NC(=O)c2ccccn2)cc1,0,8.3,0,0,1.0,0,10
Nc1nc2c(-c3ccc(Br)cc3)nnn2c2ccccc12,11,7.7,0,0,1.0,0,22
COCCNC(=O)C1(C)CCCN(C(=O)c2ccccc2OC(F)(F)F)C1 (stereo not drawn),0,0,-,0,0,-,-
C[C@H]1/C=C/CC(=O)N[C@@H](c2ccccc2)[C@@H](C)/C=C/CC(=O)N[C@H]1c1ccccc1,0,0,-,0,0,-,-
O=C(Cn1nc(-c2ccccc2)c2ccccc21)Oc1ccccc1,0,0,-,-,0,-,-
O=C(O)c1ccc(N=Nc2c(O)ccc3ncccc23)cc1,12,6.6,0,0,0,0,10
COc1ccc(C(=O)N2CCC(Oc3cccnc3)CC2)c(OC)c1,0,0,-,0,0,-,-
O=C(NCc1ccccc1Cl)C1CCN(C(=O)c2ccc(F)cc2)CC1,0,0,0,0,0,-,-
SMILES,hgDAF-12 ag,hcDAF12 agonist,DAX1 inh-1,DAX1 inh-2,ssDAF-12 act,LXRb hcDAF ctr,hcDAF12 conf
COc1cc2cc(C(c3nnnn3C(C)(C)C)N3CCc4ccccc43)c(=O)[nH]c2cc1OC (stereo not drawn),0,7.3,0,0,0,0,0
CCn1c(SCC(=O)Nc2ccc(C(N)=O)cc2)nc2sc(C)c(C)c2c1=O,0,0,-,0,0,-,-
COc1cc(OC)cc(C(=O)NNC(=S)Nc2ccccc2OC)c1,0,0,0,0,0,-,-
COCCCN1C(=O)C(CC(=O)NC2CCCCC2)CC(C(=O)N2CCCCCC2)=C1C (stereo not drawn),0,0,-,0,0,-,-
COc1ccc(NC(=O)CSc2nc(N)c(C#N)cc2C#N)cc1,0,0,0,0,0,-,-
CC(C)C(=O)N1CC[C@H]2[C@H](CCCN2Cc2ccccc2)C1,0,0,-,0,0,-,-
O=C(NCCO)C1(C(=O)C2CC2)CC(c2ccccc2C(F)(F)F)=NO1 (stereo not drawn),0,0,-,0,0,-,-
CCc1cc2c(=O)c(-c3nc4ccccc4[nH]3)coc2c(CN2CCCCC2)c1O,0,0,0,0,0,-,-
CCOC(=O)Cn1nc(-c2ccc(C)cc2)c2ccccc2c1=O,0,0,0,0,0,-,-
O=C(CSc1nc2ccccc2[nH]1)c1c[nH]c2ccccc12,0,0,0,0,0,-,-
C[C@@H]1/C=C/CC(=O)N[C@H](c2ccc3ccccc3c2)[C@H](C)/C=C/CC(=O)N[C@@H]1c1ccc2ccccc2c1,0,8.7,-,0,0,0,0
COc1ccccc1/C=C/C(=O)OCC(=O)N1CCCCC1,0,0,0,0,0,-,-
COC(=O)[C@H]1C[C@@]2(N3CCCC3)c3ccccc3N[C@H]2N1S(C)(=O)=O,0,0,-,0,0,-,-
COc1ccc(C(=O)C[n+]2ccc3ccccc3c2C)cc1,0,13,8.6,0,1.8,0,14
COc1cc(/C=C/C(=O)C2C(=O)C=C(C)OC2=O)cc(OC)c1O (stereo not drawn),0,0,0,0,0,-,-
CCOc1ccc(-c2cn(-c3ccc(OC)cc3)c(SC)n2)cc1,11,7.0,0,0,0,0,0
Cc1cccc2sc(NNC(=O)c3ccc4c(c3)OCCO4)nc12,0,9.4,0,0,0,0,0
O=C(O)[C@@H]1CCCN1C(=O)c1ccccc1N1C(=O)[C@@H]2Cc3c([nH]c4ccccc34)C(c3cccc(Cl)c3)N2C1=O (stereo partly drawn),0,8.8,0,0,0,0,0
CCOC(=O)N=Nc1c(O)n(C)c2ccccc12,0,7.3,0,0,0,0,0
Cc1cc(O)c(C(=O)/C=C/c2ccc(C(C)C)cc2)c(=O)o1,11,8.6,5.7,0,1.1,0,0
O=C(O)[C@@H]1Cc2c([nH]c3ccccc23)C2CCC(=O)N21 (stereo partly drawn),0,7.6,0,0,1.6,0,0
CC(=O)Nc1cccc(N/C=C(\C=O)c2nc3ccccc3o2)c1,0,9.6,0,0,1.0,0,9.4
CCOc1cccc(=O)c2c(C)n(CC(=O)c3ccccc3)c(C)c12,0,0,0,0,0,-,-
